Experimental data reported in PubChem BioAssay AID493194 (Broad Institute, 2011).
Results with a measured potency or affinity are listed apart. Inconclusive results are not listed. Unmarked numbers belong to inactive results.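 How the source made its calls: active means a valid curve of falling signal whose half-effect concentration is at most ten times the top tested dose; inconclusive means flat curve at 30 to 70% inhibition, or poor fit; inactive means signal rise, flat within 30%, or potency beyond limit.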

Each compound was assayed against Scavenger receptor class B member 1 (Mus musculus) (UniProt Q61009) (assay: inhibitors of SR-BI mediated HDL lipid uptake, dose response, ldlA[mSR-BI] cells, fluorescence, cherry pick (AID 493194;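 further: CHO cells lacking LDL receptor and overexpressing mouse SR-BI; cellular uptake of fluorescently labeled HDL measured as cell fluorescence; 0% = median of neutral control wells and -100% = median of positive control wells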)). Details: CHO ldlA[mSR-BI] DiI-HDL uptake fluorescence, 3 h; series mostly up to 35 µM; activity change, negative = inhibition: at the top concentration.
Sequence of Scavenger receptor class B member 1 (Mus musculus) (Q61009 whole entry, looked up): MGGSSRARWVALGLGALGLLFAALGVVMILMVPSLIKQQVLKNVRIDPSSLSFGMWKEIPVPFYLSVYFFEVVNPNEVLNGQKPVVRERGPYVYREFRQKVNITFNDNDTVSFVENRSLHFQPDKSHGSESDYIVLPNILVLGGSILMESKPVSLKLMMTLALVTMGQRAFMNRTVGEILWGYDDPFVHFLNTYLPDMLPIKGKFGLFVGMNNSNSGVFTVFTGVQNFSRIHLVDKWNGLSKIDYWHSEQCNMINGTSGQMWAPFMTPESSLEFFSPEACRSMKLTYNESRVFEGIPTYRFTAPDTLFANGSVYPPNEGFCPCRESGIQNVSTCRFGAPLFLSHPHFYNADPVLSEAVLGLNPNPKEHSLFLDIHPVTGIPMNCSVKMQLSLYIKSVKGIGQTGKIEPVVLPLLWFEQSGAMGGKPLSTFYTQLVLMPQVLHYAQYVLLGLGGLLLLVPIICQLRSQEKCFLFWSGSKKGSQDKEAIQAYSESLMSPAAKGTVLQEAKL

SMILES	activity change, negative = inhibition
COc1ccc(NC(=O)C2CCN(C(=O)c3ccc(OC)cc3)CC2)cc1	32.3%
CN(C(=O)c1cc(-n2cnnc2)ccc1Cl)c1ccccc1	25.3%
CNc1nc(-c2ccc3c(c2)CCN3C(=O)CC(C)(C)C)c(C)s1	-8.51%
Cc1cccc(Nc2ccccc2C(=O)OCC(=O)N(C)C2CCS(=O)(=O)C2)c1C (stereo not drawn)	-26.6%
CSc1nccc(-c2sc(SC)c(C#N)c2-c2ccccc2)n1	-17.5%
O=C(C1=COCCO1)N(Cc1nnc(-c2ccccc2Cl)o1)C1CC1	2.51%
COc1ccc(OCC(O)Cn2c(Nc3cccc(C)c3)nc3c2c(=O)n(C)c(=O)n3C)cc1 (stereo not drawn)	-47.7%
Cc1ccccc1-c1cc(C(=O)NCc2cccc(Br)c2)nn1CC1CC(c2cccc([N+](=O)[O-])c2)=NO1 (stereo not drawn)	17.5%
CNc1sc(C(=O)c2cccs2)c(N)c1-c1nc2ccccc2s1	-39.9%
O=C(NCN1C(=O)C2C3C=CC(C3)C2C1=O)OC1CCCCC1 (stereo not drawn)	-27.3%
COc1cc(/C=C/C(=O)OCC(=O)c2ccc[nH]2)cc(OC)c1OC	-21.2%
CC(Sc1nc2cc([N+](=O)[O-])ccc2n1-c1ccc(F)cc1)C(=O)NCc1ccc2c(c1)OCO2 (stereo not drawn)	-41.1%
CN(C(=O)c1ccc2c(c1)CCN2S(C)(=O)=O)c1ccccc1	-0.242%
Cn1nc(-c2ccc(Cl)cc2)c2cc(C(=O)NCCCN3CCOCC3)sc21	6.44%
COc1cccc(-c2csc(N3CCN(CC(=O)NNC(=O)c4ccc(Br)cc4)CC3)n2)c1	-9.53%
CN(Cc1ccccc1N1CCCC1)C(=O)c1cc2cc(Cl)ccc2o1	-17%
CCOC(=O)Nc1ccc2c(c1)N(C(=O)C(C)N1CCCC1)c1ccccc1CC2 (stereo not drawn)	25.8%
O=C(NCCn1cc(SCC(=O)N2CCOCC2)c2ccccc21)c1c(F)cccc1F	-9.21%
Cc1ccc2c(c1)C(=O)C(=O)N2CC(=O)Nc1ccc(N2CCOCC2)cc1	23.3%

SMILES	activity change, negative = inhibition
O=c1cc(N2CCCCC2)c(-c2ccccc2)nn1Cc1cccc(F)c1	60.8%
CN(C)c1ccc(/C=C2\Oc3ccc(C#Cc4cccc(N)c4)cc3C2=O)cc1	5.11%
CNC(=O)c1ccc(Nc2nnc(-c3ccc(O)cc3)c3ccccc23)cc1	-10.1%
Cc1cc(=O)oc2cc(OCC(=O)N3CCN(C(=O)C4COc5ccccc5O4)CC3)c(Cl)cc12 (stereo not drawn)	-16.1%
CC(C)C(=O)N1CCc2cc(-c3csc(N)n3)ccc21	-22.1%
N#Cc1ccc(CN2CCN(C(=O)c3ccc(S(=O)(=O)NCc4ccco4)cc3)CC2)cc1	-45.4%
CC(=O)c1c(C)[nH]c(C(=O)OCc2nc3ccsc3c(=O)[nH]2)c1C	5.08%
Cc1ccc(C(C(=O)NC(C)(C)C)N(Cc2cccs2)C(=O)c2ccc3c(c2)OCCO3)cc1 (stereo not drawn)	9.72%
CCOc1ccccc1COC(=O)c1cccc(-n2cnnn2)c1	-9.83%
Cc1sc(NC(=O)Cc2ccc3c(c2)OCO3)nc1-c1ccc2c(c1)CCN2C(=O)c1cccc(F)c1	-23.7%
COc1ccc(CCNC(=O)CCC(=O)N2CC(C)Oc3ccc(Cl)cc32)cc1OC (stereo not drawn)	-10.9%
CS(=O)(=O)N1CCc2cc(C(=O)Nc3cccc([N+](=O)[O-])c3)ccc21	-0.139%
COC(=O)/C=C/c1ccc2c(c1)S(=O)(=O)N(c1cccc(OC)c1)[C@H]2CC(=O)OC	-6.87%
Cc1cc2oc(=O)cc(-c3ccccc3)c2c(C)c1-c1ccc(C(F)(F)F)cc1	-5.41%
O=C1C2C3C=CC(C3)C2C(=O)N1c1cccc(N2C(=O)C3C4C=CC(C4)C3C2=O)n1 (stereo not drawn)	100%
COc1ccc(-c2nnn(CC(=O)N(C3CCCCC3)C(C)C(=O)NC3CCCC3)n2)cc1OC (stereo not drawn)	-13.8%
O=C(Nc1ccc(N2CCOCC2)cc1)c1cccc(S(=O)(=O)N2CCC(Cc3ccccc3)CC2)c1	21.7%
O=C(NNC(=O)c1ccccc1O)c1ccc(S(=O)(=O)Nc2ccccc2)cc1	-1.35%
COc1ccc(S(=O)(=O)N2CCC(C(=O)NN3CCCCC3)CC2)cc1OC	4.12%
